# Measured values taken from PubChem BioAssay (Tox21).
# Several values for one entry are separate records, joined by “and”; a condition that tells them apart may be missing. Equal values may be shown once. Records with an inconclusive call do not appear. Where a call stands in place of a potency, no number is given. Some compounds were tested as several samples or in several runs, with calls that do not always agree. Activity calls are given as the source filed them. Calls follow the shape of the dose curve; as a rule, active = well fitted curve in the direction sought with a large enough effect in the repeat runs; inconclusive = weak or mixed curves; inactive = no such curve, though single readings can be large; an effect the other way counts as inactive or inconclusive.
# What was measured:
# [1] = qHTS RealTime-Glo MT Cell Viability Assay in HepG2 cells - 8 hour (AID 1224873); also: nearly all actives have a fitted effect of over 55% in size; also: potency is read from the fitted curve at half-maximal effect
# Procedure, shortened: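 Real-time viability: cells seeded at 600 per well together with NanoLuc and cell-permeant prosubstrate, compounds added after 5 h incubation. Luminescence tracked at 0, 8, 16, 24, 32 and 40 h of exposure.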
# [2] = qHTS RealTime-Glo MT Cell Viability Assay in HEK293 cells - 40 hour (AID 1224874); settings: RealTime-Glo luminescence; max response: stronger effect = lower value; also: nearly all actives have a fitted effect of over 50% in size; also: potency is read from the fitted curve at half-maximal effect
# Procedure, shortened: (§1)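 HEK293 cells mixed with RealTime-Glo reagents (NanoLuc plus cell-permeant prosubstrate) at 600 cells/well, preincubated 5 h at 37 C/5% CO2, then given 23 nL compound in DMSO. Nonlytic luminescence from viable cells was read at 0, 8, 16, 24, 32 and 40 h.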
# [3] = A CellTox Green Cytotoxicity Assay to monitor cytotoxicity in HEK293 cells - 24 hour (AID 1224875); also: nearly all actives have a fitted effect of over 45% in size; also: potency is read from the fitted curve at half-maximal effect
# Procedure, shortened: (§2)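 HEK293 cells premixed with CellTox Green dye were seeded at 600 cells/well and left 5 h at 37 C/5% CO2 before pin transfer of 23 nL compound in DMSO. Fluorescence from dye bound to dead-cell DNA was read during 40 h treatment.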
# [4] = A CellTox Green Cytotoxicity Assay to monitor cytotoxicity in HepG2 cells - 16 hour (AID 1224876); also: nearly all actives have a fitted effect of over 45% in size; also: potency is read from the fitted curve at half-maximal effect
# Procedure, shortened: (§3)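 HepG2 cells were seeded together with the CellTox Green dye at 600 cells/well, left 5 h at 37 C/5% CO2, then given compounds in DMSO. Fluorescence from dye bound to dead-cell DNA was read repeatedly over 40 h of treatment at 37 C.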
# [5] = qHTS RealTime-Glo MT Cell Viability Assay in HepG2 cells - 32 hour (AID 1224877); also: nearly all actives have a fitted effect of over 55% in size; also: potency is read from the fitted curve at half-maximal effect
# Procedure, shortened: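 Tox21 10K library screened in qHTS format on HepG2 cells carrying RealTime-Glo reagents. Compounds were added after a 5 h preincubation, and the luminescent signal from continuous culture was measured repeatedly during 40 h treatment.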
# [6] = A CellTox Green Cytotoxicity Assay to monitor cytotoxicity in HepG2 cells - 24 hour (AID 1224878); also: nearly all actives have a fitted effect of over 45% in size; also: potency is read from the fitted curve at half-maximal effect
# Procedure, shortened: as §3
# [7] = qHTS RealTime-Glo MT Cell Viability Assay in HEK293 cells - 0 hour (AID 1224880); also: top concentration of the series differs between compounds; nearly all actives have a fitted effect of over 45% in size
# Procedure, shortened: as §1
# [8] = A CellTox Green Cytotoxicity Assay to monitor cytotoxicity in HEK293 cells - 32 hour (AID 1224881); also: nearly all actives have a fitted effect of over 40% in size; also: potency is read from the fitted curve at half-maximal effect
# Procedure, shortened: as §2
# [9] = A CellTox Green Cytotoxicity Assay to monitor cytotoxicity in HepG2 cells - 0 hour (AID 1224882); also: nearly all actives have a fitted effect of over 35% in size
# Procedure, shortened: as §3
# [10] = A CellTox Green Cytotoxicity Assay to monitor cytotoxicity in HepG2 cells - 40 hour (AID 1224879); also: nearly all actives have a fitted effect of over 40% in size; also: potency is read from the fitted curve at half-maximal effect
# Procedure, shortened: as §3
Compound,Potency [1],max response [2],Potency [3],Potency [4],Potency [5],Potency [6],Potency [7],Potency [8],Potency [9],Potency [10],Potency [2]
CCCCCCCCCCCCCc1ccccc1,inactive,-7.71% (inactive),inactive,inactive,inactive,inactive,inactive,inactive,inactive,–,–
COC(=O)NCCC[Si](OC)(OC)OC,inactive,15.5% (inactive),inactive,inactive,inactive,–,inactive,inactive,inactive,inactive,–
SCCCCCCCCS,inactive,9.16% (inactive),inactive,19.5 µM (active),inactive,19.5 µM (active),inactive,inactive,inactive,–,–
CC(C)(c1cc(Br)c(O)c(Br)c1)c1cc(Br)c(O)c(Br)c1,inactive,-17.7% (inactive),inactive,inactive,inactive,inactive,inactive,inactive,inactive,–,–
CC1=C(/C=C/C(C)=C/C=C/C(C)=C/C(=O)Nc2ccc(O)cc2)C(C)(C)CCC1,inactive and 23.9 µM (active),–,inactive,inactive,inactive and 26.8 µM (active),–,inactive,inactive,inactive,50.2 µM (active) and 23.9 µM (active),893 nM (active) and 425 nM (active)
c1cc[nH]c1,inactive,10.9% (inactive),inactive,inactive,inactive,inactive,inactive,inactive,inactive,–,–
O=C(O)CCCCCCC(=O)O,inactive,12.4% (inactive),inactive,inactive,inactive,inactive,inactive,inactive,inactive,inactive,–
c1ccc2c(c1)CCC2,inactive,5.18% (inactive),inactive,inactive,inactive,inactive,inactive,inactive,inactive,–,–
CCOC(=O)COc1ccc(C)cc1,inactive,0.285% (inactive),inactive,inactive,inactive,inactive,inactive,inactive,inactive,–,–
C/C=C/C(=O)Oc1c(CCCCCC(C)C)cc([N+](=O)[O-])cc1[N+](=O)[O-],21.9 µM (active),–,38.9 µM (active),–,38.9 µM (active),38.9 µM (active),inactive,38.9 µM (active),inactive,38.9 µM (active),7.76 µM (active)
CCCCCCCCC(C)=O,inactive,9.37% (inactive),inactive,–,inactive,inactive,inactive,inactive,inactive,inactive,–
CC(C)CCOCCC(C)C,inactive,7.57% (inactive),inactive,inactive,inactive,–,inactive,inactive,inactive,–,–
CCC(C)c1ccccc1 (stereo not drawn),inactive,6.63% (inactive),inactive,–,inactive,inactive,inactive,inactive,inactive,–,–
O=C1OC(=O)c2ccc3c4c(ccc1c24)C(=O)OC3=O,inactive,0.327% (inactive),inactive,–,inactive,inactive,inactive,inactive,inactive,inactive,–
CCCCN(CCCC)CCC(O)c1cc2c(Cl)cc(Cl)cc2c2cc(C(F)(F)F)ccc12 (stereo not drawn),inactive,-17.9% (inactive),inactive,inactive,–,–,inactive,inactive,inactive,23.9 µM (active),–
C[C@@H]1CC[C@H]2C(C)(C)[C@H]3C[C@@]12CC[C@@]3(C)O,inactive,-18.5% (inactive),38.8 µM (active),–,inactive,48.9 µM (active),inactive,38.8 µM (active),inactive,54.9 µM (active),–
N#CSCSc1nc2ccccc2s1,49 µM (active),–,11 µM (active),54.9 µM (active),30.9 µM (active),–,inactive,12.3 µM (active),inactive,–,19.5 µM (active)
[O]=[Zr],inactive,1.9% (inactive),inactive,–,inactive,inactive,inactive,inactive,inactive,inactive,–
Cc1cc(C)c(C=O)c(C)c1,inactive,8.02% (inactive),inactive,inactive,–,inactive,–,inactive,inactive,inactive,–
CCOCOCC,inactive,5.75% (inactive),inactive,–,inactive,inactive,inactive,inactive,inactive,inactive,–
CN(C)CCCN1c2ccccc2CCc2ccccc21,inactive,–,inactive,–,inactive,49 µM (active),–,inactive,inactive,54.9 µM (active),54.9 µM (active)
CCCCCCCC(OC)OC,inactive,5.48% (inactive),inactive,–,inactive,inactive,inactive,inactive,inactive,inactive,–
